# Many of the other results were omitted from the sample, so hits are more common in it than they were.
# HT1080-NT tox = qHTS for induction of synthetic lethality in tumor cells producing 2HG: qHTS for the HT-1080-NT fibrosarcoma cell line; Potency, µM (highest dose often 46.1 µM), for the others: at the top dose activity, negative = less viability, usual class: cytotoxic; AID 686970, 2013; 360,000 compounds, 1.6% hits; HT-1080-NT fibrosarcoma viability, CellTiter-Glo ATP luminescence, 48 h;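 also: NT is the 2HG producing partner of a matched IDH1 knockdown line; potency is read from the fitted curve at half-maximal effect; 0% = DMSO-treated cells and -100% = media-only wells without cells; nearly all actives have a fitted effect of over 55% in size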
#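 Viability by CellTiter-Glo luminescence after 48 h compound exposure at 37C of HT-1080-NT cells (750/well, RPMI, 5% FBS). % activity scaled between DMSO wells and medium-only wells, then curve-fitted and categorized by curve class.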
# HT1080 IDH1KD tx = qHTS for induction of synthetic lethality in tumor cells producing 2HG: qHTS for the HT-1080-IDH1KD cell line | HT-1080 IDH1 knockdown viability, ATP luminescence, 48 h | Potency, µM (highest dose often 46.1 µM), inactives show at the highest dose activity, negative = toxicity, actives largely listed as cytotoxic | 360,000 compounds, 2% hits | AID 686971, 2013;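 also: potency is read from the fitted curve at half-maximal effect; 0% = DMSO wells and -100% = cell-free medium wells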
#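 Cytotoxicity counter-line: IDH1KD HT-1080, 48 h, CellTiter-Glo. Curves classed by r2, magnitude and activity.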
# TDP1 cell noCPT = qHTS for Inhibitors of human tyrosyl-DNA phosphodiesterase 1 (TDP1): qHTS in cells in absence of CPT | DT40 Tdp1-/- hTDP1 cells, no CPT, ATP luminescence, 48 h | 420,000 compounds, 15% hits | AID 686978, 2013 | Potency, µM (titrated, usually from 46.2 µM), for inactives: at the top dose activity change, negative = growth inhibition, most hits filed as inhibitors; also: potency is read from the fitted curve at half-maximal effect; nearly all actives have a fitted effect of over 55% in size
#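 Chicken DT40 Tdp1-/- cells complemented with human TDP1, screened without camptothecin (DMSO vehicle only), 400 cells/well. Compounds pin-transferred, cells incubated at 37 °C for at least 48 hr. Growth read as ATP-dependent luminescence (CellTiter-Glo, 30 min at RT).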
# DT40 TDP1 CPT = qHTS for Inhibitors of human tyrosyl-DNA phosphodiesterase 1 (TDP1): qHTS in cells in presence of CPT; chicken DT40 Tdp1-/-;hTDP1 cells + 20 nM CPT, ATP luminescence, 48 h; Potency, µM (doses to about 46.2 µM), for inactives: at the highest dose activity change, negative = growth inhibition, most hits filed as inhibitors; 420,000 compounds, 12% hits; AID 686979, 2013; also: potency is read from the fitted curve at half-maximal effect; nearly all actives have a fitted effect of over 55% in size
#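 Cell growth measured by CellTiter-Glo luminescence after a minimum 48 h, 37 C compound exposure with 20 nM CPT in Tdp1-knockout DT40 cells stably expressing hTDP1, seeded 400/well; qHTS titration format.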
# 12-LOX inh = Primary qHTS assay for inhibitors of human arachidonate 12S-lipoxygenase (ALOX12): Round 2 | Polyunsaturated fatty acid lipoxygenase ALOX12 (Homo sapiens), P18054 | purified 12hLO, xylenol orange hydroperoxide absorbance | Potency, µM (top dose mostly 108 µM), for the others: top-dose activity change, negative = inhibition, usual class: inhibitors | 580,000 compounds, 1.1% hits | AID 1671190, 2021; also: potency is read from the fitted curve at half-maximal effect
# Target sequence (P18054 whole entry, looked up): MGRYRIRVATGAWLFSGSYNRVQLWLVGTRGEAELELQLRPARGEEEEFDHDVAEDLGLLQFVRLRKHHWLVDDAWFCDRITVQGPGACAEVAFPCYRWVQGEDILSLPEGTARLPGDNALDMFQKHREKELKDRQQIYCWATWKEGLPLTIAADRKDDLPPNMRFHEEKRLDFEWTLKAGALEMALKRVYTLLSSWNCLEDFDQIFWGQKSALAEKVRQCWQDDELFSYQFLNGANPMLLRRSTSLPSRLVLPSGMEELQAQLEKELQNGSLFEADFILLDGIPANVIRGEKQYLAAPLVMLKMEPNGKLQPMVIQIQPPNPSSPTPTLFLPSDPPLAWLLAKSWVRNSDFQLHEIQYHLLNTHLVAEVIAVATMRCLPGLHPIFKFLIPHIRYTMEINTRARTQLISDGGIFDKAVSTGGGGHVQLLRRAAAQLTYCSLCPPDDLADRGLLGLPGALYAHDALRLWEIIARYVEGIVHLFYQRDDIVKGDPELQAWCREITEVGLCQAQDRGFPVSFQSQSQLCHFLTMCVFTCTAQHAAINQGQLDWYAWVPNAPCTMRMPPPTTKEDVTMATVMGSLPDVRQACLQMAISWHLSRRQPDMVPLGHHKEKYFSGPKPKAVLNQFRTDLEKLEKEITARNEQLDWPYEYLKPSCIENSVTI
#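 Purified human 12hLO (150 nM final) in 25 mM Hepes, 0.01% Triton X-100, pH 7.0 was preincubated 15 min at room temperature with compound. Then 40 uM arachidonic acid was added, 30 min. Hydroperoxide was read by Fe-XO absorbance ratio 573/405 nm.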
# IL1B secr inh = qHTS for Inhibitors of Inflammasome Signaling: IL-1-beta AlphaLISA Primary Screen; THP-1 LPS/ATP IL-1B secretion, AlphaLISA, 16 h; stronger effect = lower value; activity change, % at 57.5 µM; 360,000 compounds, 4.7% hits; in the data active = activity change below about -50%; inconclusive = mostly about -30% to -49%
#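 Secreted IL-1B measured by AlphaLISA bead assay after 16 h compound exposure of THP-1 cells; compounds (final up to 57.5 uM) added 1 h before LPS (250 ng/mL) and ATP (1.25 mM) stimulation; lower signal means less secretion.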
# * hit, by the source's call; ? = inconclusive; . = no result shown; ! = a repeat was not active; [ ] = remark or other dose. Unless noted, calls follow the shape of the dose curve; as a rule, active = well fitted curve in the direction sought with a large enough effect; inconclusive = small, poorly fitted or top-dose-only effect, or another doubt; inactive = no such curve, though single readings can be large; an effect the other way counts as inactive or inconclusive. Unless noted, % is scaled to controls: 0 for no effect and ±100 for the full control effect.
SMILES,HT1080-NT tox,HT1080 IDH1KD tx,TDP1 cell noCPT,DT40 TDP1 CPT,12-LOX inh,IL1B secr inh
Cc1ccc(C)c(N2CCN(C(=O)C3CCN(Cc4nc(-c5cccc(Cl)c5)oc4C)CC3)CC2)c1,.,.,6.51µM*,9.2µM*,?,.
COC(=O)C1=C(c2cccc(C#N)c2)C[C@@H]2CC[C@H]1N2C(=O)N1CCc2cc(OC)c(OC)cc2C1,9.3%,0.9%,?,?,?,4.4
Cc1cccc(N2CCc3c2nc2ccccc2c3N)c1,0.0%,-0.8%,?,14.6µM*,?,-91.4*!
COc1ccc(CNC[C@H]2C[C@@H]3CCN2C[C@@H]3c2cc(-c3ccc4ccccc4c3)nn2C)cc1,.,.,.,.,127.4%,.
CC(=O)O[C@@H]1[C@@H](O)C2OC3C=C(C)C(=O)[C@@H](O)[C@]3(CO)C1(C)C21CO1 (some centres not stated),.,.,.,.,7.1%,.
C[C@H]1O[C@@H](OC2CC[C@]3(C=O)[C@H]4CC[C@]5(C)[C@@H](C6=CC(=O)OC6)CC[C@]5(O)[C@@H]4CC[C@]3(O)C2)CC2OC(C)(C)OC21 (some centres not stated),0.184µM*,0.103µM*,1.03µM*,1.84µM*,129.2%,-92.7*
CC(=O)Nc1ccc(CC(=O)N2CCN(Cc3ccccc3)CC2)cc1,-14.4%,2.9%,-8.2%,3.8%,13.5%,-13.1
C=CCN1CC[C@@]23c4c5ccc(O)c4O[C@H]2/C(=N\N=C2/CC[C@@]4(O)[C@H]6Cc7ccc(O)c8c7[C@@]4(CCN6CC=C)[C@@H]2O8)CC[C@]3(O)[C@@H]1C5,.,.,29.9µM*,?,?,.
N=C(N)c1c(O)n(C2CCCCC2)c(=O)n(C2CCCCC2)c1=O,16.4µM*,20.6µM*,?,?,0.0%,?
COc1ccc(OP(=O)(Nc2ccccc2)Nc2ccccc2)cc1,2.9%,-22.6%,-11.7%,-16.5%,22.2%,-1.6
COc1cccc(-c2nc(CS(=O)CC(=O)N3CCC4(CC3)OCCO4)c(C)o2)c1 (configuration not stated),1.6%,-0.2%,2.7%,-5.2%,-0.7%,10.6
Cn1cccc1/C=C1/C(=O)NC(=O)N(Cc2ccc(F)cc2)C1=O,?,-16.4%,9.2µM*,11.6µM*,?,43.2
CC[C@@]1(O)CC(O)c2c(cc3c(c2O)C(=O)c2c(O)ccc(O)c2C3=O)C1C(=O)OC (some centres not stated),.,.,-16.4%,-20.0%,.,.
O=P(Nc1cccnc1)(Oc1ccccc1)Oc1ccccc1,-5.1%,-0.4%,-11.3%,21.4%,-2.7%,-7.3
Cn1cccc1C(=O)C(=O)N1C[C@H](c2cc(F)cc(F)c2)[C@@H]2[C@H]1C1CCN2CC1,.,.,.,.,2.6%,.
O=C1c2ccccc2-c2cccc3cccc1c23,16.8%,0.6%,18.4µM*!,20.6µM*!,?,-17.0
O=C(Nc1ccc(OC(F)(F)F)cc1)Oc1ccccc1N1CCCCC1,8.8%,1.2%,?,?,0.0%,-6.8
COc1ccc2c(c1)c(C(=O)OCC(=O)N(C)C)c(C)n2C1CC1,.,.,.,.,-17.7%,.
Oc1cccc[c]1[Hg][Cl],.,.,0.15µM*,0.188µM*,.,.
Cc1cc(N(CCCl)CCCl)ccc1/C=N/N=C(\N)c1cnccn1,-2.4%,-12.3%,11.6µM*,7.31µM*,?,-55.2*
O=C(Cc1ccc(Cl)c(Cl)c1)N1CCCC[C@H]1CN1CCCC1,.,.,26.6µM*,26.6µM*,199.2%,.
Cc1nn(Cc2ccccc2)c(C)c1C(=O)NCc1ccccc1F,15.3%,15.0%,-19.8%,-2.6%,-5.9%,-22.9
c1cc(CNCCc2ccc3c(c2)OCO3)ccn1,-7.0%,-1.6%,-10.8%,-28.9%,?,-5.2
COC(=O)C1=C(c2ccc(OCc3ccccc3)cc2)C[C@@H]2CC[C@H]1N2C(=O)NCc1ccc(N(C)C)cc1,3.9%,10.0%,?,?,20.7%,31.6
CCOC(=O)[C@]12Cc3cc(Cl)ccc3[C@H]1N(CC(=O)OC)C(=O)c1ccccc12,5.8µM*,7.31µM*,4.11µM*,9.2µM*,.,.
SMILES,HT1080-NT tox,HT1080 IDH1KD tx,TDP1 cell noCPT,DT40 TDP1 CPT,12-LOX inh,IL1B secr inh
c1ccc2c(N3CCNCC3)cccc2c1,-29.2%,?,?,18.4µM*,?,?
COCC1CN(C2CCC2)CC12CCN(Cc1cccnc1)CC2 (configuration not stated),.,.,.,.,92.2%,.
Cc1ncc(CNC(=O)N(CCCl)N=O)c(N)n1,-8.1%,13.5%,?,20.6µM*!,-11.5%,2.8
O=c1ccc(-c2ccccc2F)c2n1C[C@H]1C[C@@H]2CN(Cc2ccc(CO)o2)C1,.,.,.,.,-22.9%[176 µM],.
Cc1ccc(C(O)(c2ccc(C)c(C)c2)C2CN3CCC2CC3)cc1C (configuration not stated),?,?,2.31µM*,3.66µM*,?,-86.2*
CCC(=O)Nc1ccccc1-c1nc2ccccc2n(C(CC)C(=O)Nc2cccc(Cl)c2)c1=O (configuration not stated),.,.,20.6µM*,25.9µM*,0.0%,.
Cc1ccc(NC(=O)CN2C(=O)CN=C(c3ccccc3)c3ccccc32)cc1Cl,.,.,?,23.1µM*,?,.
N=C1c2ccccc2CN1c1ccc(F)c([N+](=O)[O-])c1,-15.2%,-3.7%,?,?,-2.1%,-99.3*
CC(C)c1c(C(=O)NC(c2cccnc2)C(F)(F)F)cnn1-c1nccc(-c2cccs2)n1 (configuration not stated),.,.,13µM*,?,8.3%,.
CC(=O)OCC12CC(OC(=O)CC(C)C)C(C)=CC1OC1C(O)C(OC(C)=O)C2(C)C12CO2 (configuration not stated),0.259µM*,.,0.0231µM*,0.0231µM*,11.3%,-83.2*
COc1ccc(C2C(C(=O)N3CCC4(CC3)OCCO4)c3cc(OC)c(OC)cc3C(=O)N2C)cc1 (configuration not stated),14.7%,17.5%,-9.2%,0.7%,25.0%,-0.6

# Source: PubChem BioAssay
